# The panel holds about 79,000 compounds, 15% with a hit somewhere; the sample as a whole holds those more often. A number with no mark means an inactive call. The source made the active and inactive calls. Cut-off read from the data, not from the text of the source: active = growth inhibition above about 70%; inactive = the rest.
# What was measured:
# [1] = NCI Yeast Anticancer Drug Screen. Data for the rad50 strain (AID 155);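 note: 0% = growth of vehicle-only cultures of the same strain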; details: S. cerevisiae rad50 strain growth inhibition, active compounds read high
# Method in brief: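 Vehicle-treated cultures provide the reference for the growth inhibition reported for compound-exposed, repair-deficient yeast.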
# [2] = NCI Yeast Anticancer Drug Screen. Data for the mec2-1 strain (AID 157); details: S. cerevisiae mec2-1 strain, active compounds read high
# Method in brief: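 Yeast mec2-1 mutant treated with compound. Readout: growth inhibition vs vehicle controls.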
# [3] = NCI Yeast Anticancer Drug Screen. Data for the sgs1 mgt1 strain (AID 161);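 note: 0% = growth of cultures given vehicle only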; details: S. cerevisiae sgs1 mgt1 strain, active compounds read high
# Method in brief: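 Read-out: growth inhibition vs vehicle controls. Cells: mutant yeast strain deficient in DNA damage repair.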
# [4] = NCI Yeast Anticancer Drug Screen. Data for the cln2 rad14 strain (AID 165);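 note: 0% = growth equal to vehicle treated cultures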; details: S. cerevisiae cln2 rad14 strain, active compounds read high
# Method in brief: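 cln2 rad14 yeast strain; compound exposure; growth inhibition read vs vehicle controls.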
# [5] = NCI Yeast Anticancer Drug Screen. Data for the bub3 strain (AID 167); details: S. cerevisiae bub3 mutant strain, active compounds read high
# Method in brief: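 Mutant yeast screening strain plus compound; vehicle-treated cultures serve as the 0% inhibition reference.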
# [6] = NCI Yeast Anticancer Drug Screen. Data for the mlh1 rad18 strain (AID 175); details: S. cerevisiae mlh1 rad18 strain growth inhibition, active compounds read high
# Method in brief: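 Yeast w/ defined DNA-repair lesions; compound exposure; growth vs vehicle controls → % inhibition.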
# [7] = at 5.0 µM (retest, dose inferred, filed as 0.5)
# [8] = at 50.0 µM (retest, dose inferred, filed as 5.0)
SMILES,"growth inhibition [1, 7]","growth inhibition [1, 8]",growth inhibition ([1]; at 50.0 µM),"growth inhibition [2, 7]","growth inhibition [2, 8]",growth inhibition ([2]; at 50.0 µM),"growth inhibition [3, 7]","growth inhibition [3, 8]",growth inhibition ([3]; at 50.0 µM),"growth inhibition [4, 7]","growth inhibition [4, 8]",growth inhibition ([4]; at 50.0 µM),"growth inhibition [5, 7]","growth inhibition [5, 8]",growth inhibition ([5]; at 50.0 µM),"growth inhibition [6, 7]","growth inhibition [6, 8]",growth inhibition ([6]; at 50.0 µM)
O=C(c1ccccc1)N(C(=S)N(C(=O)c1ccccc1)c1ccccc1)c1ccccc1,-3%,12%,99% (active),-1%,-2%,99.7% (active),1%,-4%,99.2% (active),3%,-7%,98.8% (active),0%,-3%,99% (active),-1%,-3%,99.1% (active)
COC12C=CC(CC1)c1c2c(O)c2ccncc2c1O (configuration not stated),9%,89% (active),58.1%,-3%,81% (active),56.7%,4%,87% (active),70%,-3%,68%,55.9%,18%,95% (active),59.8%,-3%,86% (active),64.8%
NNc1ccccc1[N+](=O)[O-],8%,80% (active),89% (active),8%,84% (active),89.2% (active),-2%,62%,84.6% (active),24%,82% (active),77.2% (active),6%,98% (active),88.5% (active),-11%,96% (active),83.3% (active)
CC(Cc1ccccc1)NN1CCOC(c2ccccc2)C1C (configuration not stated),2%,66%,32.1%,-2%,56%,56.8%,0%,78% (active),64.2%,-1%,16%,13.1%,9%,59%,46%,-3%,72% (active),73% (active)
CC1=Cc2cc3[n-]c(cc4nc(cc5[n-]c(cc1n2)cc5C)C(C)=C4CCC(=O)O)c(CCC(=O)O)c3C.[Pd+2],0%,72% (active),15.1%,2%,55%,26%,0%,80% (active),12.2%,-11%,61%,62.8%,-3%,69%,7.7%,-1%,73% (active),10.6%
COC(=O)C12CCC(C)(C)CC1C1=CCC3C4(C)CC(O)C(O)C(C)(C(=O)OC)C4CCC3(C)C1(CO)CC2 (configuration not stated),30%,97% (active),91.5% (active),30%,99% (active),91.7% (active),15%,99% (active),91.8% (active),39%,99% (active),91.4% (active),26%,99% (active),88.8% (active),31%,98% (active),85.8% (active)
CC/C=C\C/C=C\C/C=C\CCCCCCCC(=O)OCC(O)CO (configuration not stated),0%,4%,22.9%,0%,37%,88.1% (active),0%,48%,86.8% (active),1%,10%,42.9%,-2%,83% (active),53.4%,2%,24%,52.5%
O=C1C=CC(=O)C(c2ccc(Cl)cc2)=C1,45%,96% (active),90.8% (active),54%,97% (active),93% (active),33%,99% (active),92.8% (active),40%,99% (active),91.5% (active),44%,97% (active),92% (active),32%,98% (active),90.8% (active)
CC(C)c1ccc2c(c1)CC[C@H]1[C@](C)(CN)CCC[C@]21C,3%,98% (active),98.8% (active),2%,98% (active),89.2% (active),11%,99% (active),99.7% (active),3%,97% (active),91.8% (active),7%,99% (active),90% (active),-9%,98% (active),98.4% (active)

# Reference: PubChem BioAssay (NCI)
